Several values for one entry are separate records, joined by “and”; a condition that tells them apart may be missing. Equal values may be shown once. Results filed as inconclusive are left out. More than one record can exist for a structure, and the calls need not agree. Activity calls are given as the source filed them. How the source made its calls, unless noted: active means hit-call score of the fitted dose curve at least 0.9, where 1 is the maximum; inactive means score below 0.9.

Assay [1] has as its target Retinoic acid receptor RXR-alpha (Homo sapiens) (UniProt P19793). Nature of the assay: ATG_RXRa_TRANS: Attagene TRANS-FACTORIAL HepG2 Assay for human Retinoid X Receptor alpha (RXRa) (AID 2283012; active means hit-call score of the fitted dose curve at least 0.9, where 1 is the maximum). In short, it runs like this: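 Cells (HepG2) carried transiently transfected GAL4-responsive reporter units. Following a 24 h chemical incubation, reporter mRNA induction was read via RT-PCR fragment analysis; DMSO served as negative control and baseline.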

Assay [2] deals with human Retinoid X Receptor beta (RXRb), RXRB (gene 6257) (UniProt P28702). The experiment in a line: ATG_RXRb_TRANS: Attagene TRANS-FACTORIAL HepG2 Assay for human Retinoid X Receptor beta (RXRb) (AID 2283013; active means hit-call score of the fitted dose curve at least 0.9, where 1 is the maximum). In short, it runs like this: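 Multiplexed TRANS reporter assay in HepG2; 24 h dosing; reporter mRNA by RT-PCR/CE fluorescence; gain-of-signal relative to DMSO.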
The target in assay [3] is human Thyroid Receptor alpha (THRa1), THRA (gene 7067) (UniProt P10827). Nature of the assay: ATG_THRa1_TRANS: Attagene TRANS-FACTORIAL HepG2 Assay for human Thyroid Receptor alpha (THRa1) (AID 2283014; active means hit-call score of the fitted dose curve at least 0.9, where 1 is the maximum). In short, it runs like this: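 Transcripts from GAL4-UAS-driven reporters, measured after 24 h compound exposure by RT-PCR plus capillary electrophoresis of 6-FAM-labeled fragments, were fitted for gain of signal relative to DMSO. Cells: transiently transfected HepG2 expressing NR-Gal4 chimeras.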

Read-out in assay [4]: E-selectin (Homo sapiens) (UniProt P16581)
The experiment in a line: BSK_3C_Eselectin: BioMAP Diversity Plus: 3C Assay for Eselectin Biomarker Activity (AID 2283015).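 On outcome: cell surface E-selectin protein quantified by ELISA 24 h after dosing.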 Particulars: primary human endothelial cells (HUVEC); actives raise or lower the signal. In short, it runs like this: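 E-selectin ELISA readout, fitted bidirectionally relative to DMSO, taken 24 h post-dosing in HUVEC cultures of the 3C system. Overt cytotoxicity tracked with sulforhodamine B staining of parallel wells.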

Read-out in assay [5]: Interleukin-1 alpha (IL1a), IL1A (gene 3552)
Nature of the assay: BSK_BE3C_IL1a: BioMAP Diversity Plus: BE3C Assay for Interleukin-1 alpha (IL1a) Biomarker Activity (AID 2283016). The conditions noted are these: primary human bronchial epithelial cells; actives raise or lower the signal. In short, it runs like this: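 Cultures of primary human bronchial epithelial cells receive test chemical. After 24 h, IL-1a is quantified by ELISA, while parallel wells are fixed in TCA and SRB-stained for total protein. Changes in either direction are fitted relative to DMSO.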

Read-out in assay [6]: Monocyte Chemoattractant Protein-1 (MCP1), CCL2 (gene 6347)
Nature of the assay: BSK_3C_MCP1: BioMAP Diversity Plus: 3C Assay for Monocyte Chemoattractant Protein-1 (MCP1) Biomarker Activity (AID 2283017). The conditions noted are these: primary human endothelial cells (HUVEC); actives raise or lower the signal. In short, it runs like this:
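MCP-1 was measured by ELISA 24 h after dosing in primary HUVEC 3C cultures and fitted in both directions relative to DMSO; cytotoxicity was checked by SRB total-protein staining in parallel wells.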

Read-out in assay [7]: Monocyte Chemoattractant Protein-1 (MCP1), CCL2 (gene 6347)
The experiment in a line: BSK_4H_MCP1: BioMAP Diversity Plus: 4H Assay for Monocyte Chemoattractant Protein-1 (MCP1) Biomarker Activity (AID 2283018). The conditions noted are these: primary human endothelial cells (HUVEC); actives raise or lower the signal. In short, it runs like this:
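Readout: MCP-1 ELISA on compound-treated HUVEC, sampled 24 h post-dosing. Baseline and negative control DMSO; bidirectional fit. Overt toxicity checked alongside by sulforhodamine B protein staining at time of biomarker measurement.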

Read-out in assay [8]: Human Leukocyte Antigen - DR isotype (HLADR), HLA-DRA (gene 3122)
Nature of the assay: BSK_3C_HLADR: BioMAP Diversity Plus: 3C Assay for Human Leukocyte Antigen - DR isotype (HLADR) Biomarker Activity (AID 2283019).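 On outcome: ELISA of cell-surface HLA-DR on HUVEC 24 h after dosing.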 The conditions noted are these: primary human endothelial cells (HUVEC); actives raise or lower the signal. In short, it runs like this: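 Bidirectional fitting against DMSO was applied to the HLA-DR ELISA signal from human umbilical vein endothelial cells, 24 h post-dose. Cytotoxicity came from parallel SRB total-protein staining; 3C proliferation was counted by SRB at 48 h.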

Read-out in assay [9]: Interleukin-8 (IL8), CXCL8 (gene 3576)
Nature of the assay: BSK_3C_IL8: BioMAP Diversity Plus: 3C Assay for Interleukin-8 (IL8) Biomarker Activity (AID 2283020). Particulars: primary human endothelial cells (HUVEC); actives raise or lower the signal. In short, it runs like this:
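Human vascular endothelial cells (umbilical vein) in the 3C system; IL-8 level detected by ELISA at 24 h post-dose, with DMSO as baseline.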

Read-out in assay [10]: Monokine induced gamma interferon (MIG), CXCL9 (gene 4283)
The experiment in a line: BSK_3C_MIG: BioMAP Diversity Plus: 3C Assay for Monokine induced gamma interferon (MIG) Biomarker Activity (AID 2283021).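 On AC50: MIG protein level measured by immunoassay in the treated endothelial cultures.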 The conditions noted are these: primary human endothelial cells (HUVEC); actives raise or lower the signal. In short, it runs like this: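 After 24 h of treatment, human umbilical vein endothelial cultures (3C system) had their MIG biomarker level determined by ELISA, with DMSO serving as negative control.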

The target in assay [11] is human Vitamin D Receptor (VDR), VDR (gene 7421) (UniProt P11473). The experiment in a line: ATG_VDR_TRANS: Attagene TRANS-FACTORIAL HepG2 Assay for human Vitamin D Receptor (VDR) (AID 2283022; active means hit-call score of the fitted dose curve at least 0.9, where 1 is the maximum). In short, it runs like this: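 Transactivation by an exogenous VDR-Gal4 chimera in transiently transfected HepG2 cells was measured as reporter transcript level 24 hours after chemical treatment. RT-PCR products were analysed by capillary electrophoresis and fitted in the positive direction relative to DMSO.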

The nature of assay [12]: BSK_3C_SRB: Viability Assessment in the BioMAP Diversity Plus: 3C Assay (AID 2283023).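 Further: fitted both ways against DMSO so a hit may be signal rise or drop.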 The conditions noted are these: primary human endothelial cells (HUVEC). In short, it runs like this: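 Cytotoxicity readout in parallel HUVEC 3C cultures: after 24 h compound exposure, cells fixed with 10% TCA, stained with 0.1% SRB and read at 560 nm. Gain or loss relative to DMSO fitted.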

Read-out in assay [13]: Matrix Metallopeptidase 1 (MMP1), MMP1 (gene 4312)
The experiment in a line: BSK_BE3C_MMP1: BioMAP Diversity Plus: BE3C Assay for Matrix Metallopeptidase 1 (MMP1) Biomarker Activity (AID 2283024). Particulars: primary human bronchial epithelial cells; actives raise or lower the signal. In short, it runs like this:
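Dose cells, wait 24 h, run MMP1 ELISA; cells are human bronchial epithelial primaries. Both increases and decreases relative to DMSO counted.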

A short description of assay [14]: BSK_3C_Vis: BioMAP Diversity Plus: 3C Assay for Morphology Visualization (AID 2283025).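 Further: fitted both ways so gain or loss versus DMSO counts.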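 On AC50: light microscopy image of cell morphology used as background control.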 The conditions noted are these: primary human endothelial cells (HUVEC). In short, it runs like this: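 Endothelial cells from human umbilical vein were treated with test chemicals for 24 h and inspected by light microscopy for changes in cell conformation.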
Read-out in assay [15]: Pselectin, SELP (gene 6403)
Nature of the assay: BSK_4H_Pselectin: BioMAP Diversity Plus: 4H Assay for Pselectin Biomarker Activity (AID 2283026). Particulars: primary human endothelial cells (HUVEC); actives raise or lower the signal. In short, it runs like this: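 Human vascular endothelium from umbilical vein; P-selectin measured by ELISA at 24 h post-dose, with cytotoxicity checked by sulforhodamine B total-protein staining in parallel cultures (0.1% SRB after 10% TCA fixation, read at 560 nm).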

Assay [16] can be described thus: BSK_4H_SRB: Viability Assessment in the BioMAP Diversity Plus: 4H Assay (AID 2283027).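 Further: cells exposed to compound for 24 h before staining.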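 On AC50: curves fitted both ways versus DMSO so AC50 may be loss or gain.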 Particulars: primary human endothelial cells (HUVEC). In short, it runs like this:
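Human umbilical vein endothelial cells, 24 h after chemical dosing; total protein measured by 0.1% sulforhodamine B staining after 10% TCA fixation, read at 560 nm. Bidirectional fitting against DMSO.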

Read-out in assay [17]: Thrombomodulin, THBD (gene 7056)
Nature of the assay: BSK_3C_Thrombomodulin: BioMAP Diversity Plus: 3C Assay for Thrombomodulin Biomarker Activity (AID 2283029). The conditions noted are these: primary human endothelial cells (HUVEC); actives raise or lower the signal. In short, it runs like this: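 Thrombomodulin ELISA, human primary HUVEC, 24 h post-dose; data fitted in both directions relative to DMSO.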

Assay [18] can be described thus: BSK_BE3C_SRB: Viability Assessment in the BioMAP Diversity Plus: BE3C Assay (AID 2283028). The conditions noted are these: primary human bronchial epithelial cells. In short, it runs like this:
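Cytotoxicity read-out: SRB (0.1%) staining of TCA-fixed (10%) human lung bronchial epithelial cells, absorbance 560 nm, 24 h post-dosing. Curves fitted both directions relative to DMSO.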

Assay [19] addresses human RAR-related Orphan Receptor gamma (RORg), RORC (gene 6097) (UniProt P51449). The experiment in a line: ATG_RORg_TRANS: Attagene TRANS-FACTORIAL HepG2 Assay for human RAR-related Orphan Receptor gamma (RORg) (AID 2283011; active means hit-call score of the fitted dose curve at least 0.9, where 1 is the maximum). In short, it runs like this:
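Reporter transcripts from a transfected RORg-GAL4 chimera in HepG2 cells were quantified 24 h after dosing by RT-PCR, 6-FAM labelling, HpaI digestion and capillary electrophoresis; increases over DMSO baseline were fitted.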

Chain of Retinoic acid receptor RXR-alpha (Homo sapiens) (P19793 whole entry, looked up, the tested form may be a part): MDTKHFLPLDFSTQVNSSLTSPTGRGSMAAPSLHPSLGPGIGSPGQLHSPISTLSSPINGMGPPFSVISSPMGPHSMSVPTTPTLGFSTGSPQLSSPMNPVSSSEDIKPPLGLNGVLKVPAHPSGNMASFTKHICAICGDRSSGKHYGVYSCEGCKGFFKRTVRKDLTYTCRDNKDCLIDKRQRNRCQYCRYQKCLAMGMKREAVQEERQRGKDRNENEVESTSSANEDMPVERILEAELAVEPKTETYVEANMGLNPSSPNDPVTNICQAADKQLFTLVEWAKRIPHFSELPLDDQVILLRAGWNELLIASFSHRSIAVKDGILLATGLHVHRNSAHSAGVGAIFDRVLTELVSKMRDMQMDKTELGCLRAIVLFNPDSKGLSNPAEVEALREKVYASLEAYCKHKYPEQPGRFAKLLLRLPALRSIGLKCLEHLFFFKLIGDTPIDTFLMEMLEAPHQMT
Chain of human Retinoid X Receptor beta (RXRb), RXRB (gene 6257) (P28702 whole entry, looked up, the tested form may be a part): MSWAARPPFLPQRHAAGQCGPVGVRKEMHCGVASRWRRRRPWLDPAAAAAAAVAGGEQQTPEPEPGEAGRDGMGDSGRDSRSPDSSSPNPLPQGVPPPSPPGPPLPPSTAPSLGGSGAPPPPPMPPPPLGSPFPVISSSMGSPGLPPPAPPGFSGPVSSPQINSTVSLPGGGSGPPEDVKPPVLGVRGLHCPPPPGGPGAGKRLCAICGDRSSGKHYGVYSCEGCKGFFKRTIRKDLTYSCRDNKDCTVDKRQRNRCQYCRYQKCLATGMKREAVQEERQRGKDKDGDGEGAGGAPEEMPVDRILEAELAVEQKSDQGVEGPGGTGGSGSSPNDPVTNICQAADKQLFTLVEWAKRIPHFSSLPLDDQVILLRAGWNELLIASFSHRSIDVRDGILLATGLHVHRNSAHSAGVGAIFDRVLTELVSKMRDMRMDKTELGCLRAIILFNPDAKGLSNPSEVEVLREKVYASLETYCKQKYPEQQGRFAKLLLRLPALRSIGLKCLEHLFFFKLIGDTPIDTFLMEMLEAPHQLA
Chain of human Vitamin D Receptor (VDR), VDR (gene 7421) (P11473 whole entry, looked up, the tested form may be a part): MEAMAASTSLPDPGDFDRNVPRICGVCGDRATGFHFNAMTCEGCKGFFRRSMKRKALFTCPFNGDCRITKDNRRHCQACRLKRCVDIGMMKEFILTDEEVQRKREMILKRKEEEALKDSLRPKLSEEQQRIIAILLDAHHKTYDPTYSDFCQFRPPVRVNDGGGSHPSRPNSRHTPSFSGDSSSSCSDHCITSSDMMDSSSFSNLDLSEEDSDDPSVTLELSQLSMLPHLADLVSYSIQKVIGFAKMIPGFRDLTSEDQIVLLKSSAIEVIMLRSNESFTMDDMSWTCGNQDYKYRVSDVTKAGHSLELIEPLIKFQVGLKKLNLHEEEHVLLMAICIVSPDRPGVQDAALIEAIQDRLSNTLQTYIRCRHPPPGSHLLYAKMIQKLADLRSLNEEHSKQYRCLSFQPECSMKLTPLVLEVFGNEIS
Chain of human RAR-related Orphan Receptor gamma (RORg), RORC (gene 6097) (P51449 whole entry, looked up, the tested form may be a part): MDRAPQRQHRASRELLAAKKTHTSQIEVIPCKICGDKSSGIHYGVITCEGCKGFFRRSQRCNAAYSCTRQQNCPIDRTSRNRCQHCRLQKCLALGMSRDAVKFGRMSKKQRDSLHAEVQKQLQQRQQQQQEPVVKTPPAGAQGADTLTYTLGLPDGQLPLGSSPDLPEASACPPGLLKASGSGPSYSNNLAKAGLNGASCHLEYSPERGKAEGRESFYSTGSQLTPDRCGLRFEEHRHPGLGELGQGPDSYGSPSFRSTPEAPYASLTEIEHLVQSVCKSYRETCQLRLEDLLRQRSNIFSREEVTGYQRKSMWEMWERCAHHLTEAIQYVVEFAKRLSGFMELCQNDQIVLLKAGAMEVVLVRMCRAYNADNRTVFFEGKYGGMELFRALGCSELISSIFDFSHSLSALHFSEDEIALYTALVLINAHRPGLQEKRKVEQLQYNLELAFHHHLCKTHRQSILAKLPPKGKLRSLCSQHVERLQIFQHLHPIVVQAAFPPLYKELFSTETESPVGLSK
Chain of human Thyroid Receptor alpha (THRa1), THRA (gene 7067) (P10827 whole entry, looked up, the tested form may be a part): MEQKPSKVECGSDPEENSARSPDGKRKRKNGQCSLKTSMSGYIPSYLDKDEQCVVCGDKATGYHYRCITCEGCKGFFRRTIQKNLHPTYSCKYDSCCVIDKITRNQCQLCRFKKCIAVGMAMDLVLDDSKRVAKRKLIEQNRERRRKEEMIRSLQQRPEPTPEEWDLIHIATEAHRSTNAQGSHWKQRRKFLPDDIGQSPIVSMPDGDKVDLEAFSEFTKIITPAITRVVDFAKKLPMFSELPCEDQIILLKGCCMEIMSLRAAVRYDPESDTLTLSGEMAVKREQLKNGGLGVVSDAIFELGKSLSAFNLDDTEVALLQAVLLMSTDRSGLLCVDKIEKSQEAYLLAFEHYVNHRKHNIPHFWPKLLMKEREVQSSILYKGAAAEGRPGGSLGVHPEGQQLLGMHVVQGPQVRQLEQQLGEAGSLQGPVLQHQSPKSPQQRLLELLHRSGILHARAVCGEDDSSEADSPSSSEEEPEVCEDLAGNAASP
Chain of E-selectin (Homo sapiens) (P16581 whole entry, looked up): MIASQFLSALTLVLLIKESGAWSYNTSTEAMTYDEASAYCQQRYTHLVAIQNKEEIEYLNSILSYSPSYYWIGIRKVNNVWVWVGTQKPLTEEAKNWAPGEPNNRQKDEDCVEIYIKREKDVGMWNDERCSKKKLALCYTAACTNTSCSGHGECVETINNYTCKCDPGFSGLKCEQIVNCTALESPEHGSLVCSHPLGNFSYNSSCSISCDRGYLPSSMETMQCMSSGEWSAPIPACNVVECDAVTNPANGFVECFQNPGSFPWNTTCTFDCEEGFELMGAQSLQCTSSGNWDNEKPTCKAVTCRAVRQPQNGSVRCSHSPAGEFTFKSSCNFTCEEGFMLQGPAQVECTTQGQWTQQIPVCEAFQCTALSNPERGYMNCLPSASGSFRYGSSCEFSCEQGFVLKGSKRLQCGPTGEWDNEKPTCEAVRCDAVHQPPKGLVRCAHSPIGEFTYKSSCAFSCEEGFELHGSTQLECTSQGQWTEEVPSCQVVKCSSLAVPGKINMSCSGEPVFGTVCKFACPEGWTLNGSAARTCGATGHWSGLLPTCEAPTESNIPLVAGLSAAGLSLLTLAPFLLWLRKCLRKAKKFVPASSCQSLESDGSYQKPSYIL

In the case of `O[Si](c1ccccc1)(c1ccccc1)c1ccccc1`, the outcome in assay [1], in assay [2], in [3], in assay [5], in assay [9] and in assay [10] was inactive. Besides, the compound was classed as inactive in assay [11], in [13] and in [17]. The AC50 (as a rule, the concentration giving half of the maximal activity seen) is 6.83 µM (active) in [4]; 37.6 µM (active) in [6]; 11.9 µM (active) in [7]; 30.6 µM (active) in assay [8]; 28.9 µM (active) in [12]; 37.4 µM (active) in assay [14]. The AC50 is 26.8 µM (active) in assay [15] and 13.8 µM (active) in assay [16].
Turning to `CC(CCl)OP(=O)(OC(C)CCl)OC(C)CCl` (configuration not stated), the outcome in [1], in [2], in [4], in assay [5], in assay [6] and in [7] was inactive. In addition, the result in assay [8], in assay [10], in assay [11], in assay [12], in [13] and in assay [14] was inactive. The result in assay [15], in [16], in assay [18] and in assay [17] was inactive.
Take `FC(F)(F)C(F)(F)C(F)(F)N(C(F)(F)C(F)(F)C(F)(F)F)C(F)(F)C(F)(F)C(F)(F)F`: the outcome in assay [2], in assay [3], in assay [4], in assay [5], in [6] and in [7] was inactive. Also, the outcome in [8], in [10], in [11], in [12], in assay [13] and in assay [15] was inactive. For the same compound, the outcome in assay [16] and in [17] was inactive.
On to `CC(C)=CCCC(C)CCOC(=O)C(C)C` (configuration not stated), for which the compound was called inactive in assay [19], in assay [2], in assay [3] and in assay [11].
Regarding `FC(F)(Br)C(F)(F)C(F)(F)C(F)(F)C(F)(F)C(F)(F)Br`, the call in [1], in assay [2], in [4], in assay [5], in assay [6] and in [7] was inactive. The result in [8], in assay [10], in assay [11], in assay [12], in [13] and in [15] was inactive. Also, the result in [16], in [18] and in assay [17] was inactive.
On to `FC(F)(I)C(F)(F)C(F)(F)C(F)(F)I`, for which the result in [19], in assay [2], in [7] and in assay [17] was inactive. The half-maximal activity concentration (AC50) was 49 µM (active) and 50.6 µM (active) and 53.6 µM (active) in assay [4]; 47.5 µM (active) and 46 µM (active) and 45 µM (active) in assay [5]; 44.5 µM (active) and 49 µM (active) and 51.6 µM (active) in [6]; 45.6 µM (active) and 19.3 µM (active) in assay [7]; 50.2 µM (active) and 46.5 µM (active) and 59 µM (active) in assay [8]; 46.1 µM (active) and 53.1 µM (active) and 53.3 µM (active) in assay [9]. For the same compound, the AC50 was 52.8 µM (active) and 46.1 µM (active) and 55.3 µM (active) in assay [10]; 55 µM (active) and 51 µM (active) and 51.9 µM (active) in assay [12]; 44 µM (active) and 50.6 µM (active) and 22.7 µM (active) in assay [13]; 47.9 µM (active) and 30 µM (active) and 44.7 µM (active) in [15]; 56.2 µM (active) and 42.7 µM (active) and 50.5 µM (active) in [16].
In the case of `FC(F)(F)C(F)(F)C(F)(F)C(F)(F)C(F)(F)C(F)(F)C(F)(F)I`, the result in [19], in [2], in assay [4], in assay [5], in assay [6] and in [7] was inactive. The outcome in assay [8], in assay [10], in [12], in assay [13], in assay [15] and in [16] was inactive. Also, the outcome in assay [17] was inactive.
As to `CO[Si](OC)(c1ccccc1)c1ccccc1`, the compound was classed as inactive in assay [1], in assay [2], in assay [5], in assay [10], in assay [11] and in assay [13]. Besides, the result in assay [15], in assay [16] and in assay [17] was inactive. For the same compound, the AC50 was 31 µM (active) in assay [4]; 32 µM (active) in assay [6]; 0.148 µM (active) in assay [7]; 32.5 µM (active) in assay [8]; 36.9 µM (active) in assay [12]; 37.4 µM (active) in assay [14].
With `CCCCCCOC(=O)c1ccccc1`, the call in [1], in assay [3] and in assay [11] was inactive.

(Values after PubChem BioAssay (EPA / NIEHS).)
